Results as given in PubChem BioAssay (Tox21).
Records with an inconclusive call do not appear. Entries that show only a call come without a potency. Unmarked numbers belong to inactive results. The source made the active and inactive calls. Unless noted, calls follow the shape of the full dose curve.
Potency is read from the fitted curve at half-maximal effect.

Assay: Nuclear factor erythroid 2-related factor 2/antioxidant responsive element (Nrf2/ARE) small molecule agonists: qHTS cell viability counter screen in human keratinocytes (AID 1919968; active = well fitted cell-killing curve with a large enough effect in the repeat runs; also: nearly all actives have a fitted effect of over 55% in size)
Conditions: KeratinoSens HaCaT ARE cells viability, CellTiter-Fluor, 24 h; series mostly up to 92.4 µM
Procedure, shortened: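 Fluorescence read-out from CellTiter-Fluor after 1 h at 37 C. Wells held HaCaT-derived ARE-luciferase reporter cells (1,500/well) treated 23 h with DMSO-dissolved compounds. Run in the same wells as the luciferase agonist read.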
With `CCCCCCCCCCCCCCBr` the Potency was “inactive”. For `Cc1ccc2c(c1)c1c3n2CCNC3CCC1` (stereo not drawn), the Potency was “inactive”. For `O=C(O)CCCC[P+](c1ccccc1)(c1ccccc1)c1ccccc1`, the Potency was “inactive”. With `CC(C)C1OCCN1CCOC(=O)NCCCCCCNC(=O)OCCN1CCOC1C(C)C` (stereo not drawn) the Potency was “inactive”. For `CCCCCCCCSCc1cc(C)c(O)c(CSCCCCCCCC)c1`, the Potency was “inactive”. For `O=C(c1ccc(O)cc1)c1ccc(Cl)cc1`, the Potency was “inactive”. In the case of `CC(=O)Oc1cc(C(C)C)c(OCCN(C)C)cc1C`, the Potency is reported as “inactive”. In the case of `CN(C)CCCOC1(Cc2ccccc2)CCCCCC1`, the Potency is reported as “inactive”. In the case of `CC(C(=O)O)c1ccc(CC2CCCC2=O)cc1` (stereo not drawn), the Potency is reported as “inactive”. Compound `Nc1ccc(S(=O)(=O)Nc2ccnn2-c2ccccc2)cc1` has an activity change, negative = cytotoxicity of 8.64% [at 19 µM]. For `CC(C)Cn1cnc2c(N)nc3ccccc3c21`, the activity change, negative = cytotoxicity was -5.63% [at 19 µM]. With `Oc1cccc2[nH]ccc12` the Potency was “inactive”. With `C/C=C\C/C=C/CCCCCCCCOC(C)=O` the Potency was “inactive”. For `CC(C)OCC1CO1` (stereo not drawn), the Potency was “inactive”. With `CCOC(=O)N1CCC(Nc2ccc(Cl)cc2N)CC1` the Potency was “inactive”. For `CC(C)(O)c1ccc(CNC(=O)c2cccnc2Oc2ccc(F)cc2)cc1`, the Potency was “inactive”. In the case of `NCC1CCC(C(=O)Oc2ccc(CCC(=O)O)cc2)CC1` (stereo not drawn), the Potency is reported as “inactive”. With `O=C(CCCl)NCc1ccccc1` the Potency was “inactive”. For `CCCC(=O)c1cc(O)c(O)cc1O`, the Potency was 9.69 µM (active). For `CCN1CCCC1CNC(=O)c1cc(S(=O)(=O)CC)c(N)cc1OC` (stereo not drawn), the Potency was “inactive”. For `O=C(CCOCCOCCOCCOCCC(=O)Nc1c(I)cc(I)c(C(=O)O)c1I)Nc1c(I)cc(I)c(C(=O)O)c1I`, the Potency was “inactive”. With `CC(C)C(=O)Nc1cccc(C(F)(F)F)c1` the Potency was “inactive”. In the case of `Clc1ccnc(Cl)n1`, the Potency is reported as “inactive”.

Assay: Nuclear factor erythroid 2-related factor 2/antioxidant responsive element (Nrf2/ARE) small molecule agonists: luciferase reporter gene qHTS assay in human keratinocytes (AID 1919969); also: nearly all actives have a fitted effect of over 35% in size
Conditions: KeratinoSens HaCaT ARE-luciferase, luminescence, 24 h; series mostly up to 92.4 µM
In the case of `O=C(O)c1cc(C(=O)O)c(C(=O)O)cc1C(=O)O`, the Potency is reported as “inactive”. With `O=S(=O)(O)c1ccc(N=Nc2c(O)ccc3ccccc23)cc1` the Potency was “inactive”. In the case of `COS(=O)(=O)C(F)(F)F`, the Potency is reported as 71.7 µM (active). In the case of `O=C(NS(=O)(=O)/C=C/c1ccccc1)c1ccc(F)cc1Cl`, the Potency is reported as 27.3 µM (active). In the case of `CC(C)(Sc1cc(C(C)(C)C)c(O)c(C(C)(C)C)c1)Sc1cc(C(C)(C)C)c(O)c(C(C)(C)C)c1`, the Potency is reported as “inactive”. For `Nc1c(N=Nc2ccc(-c3ccc(N=Nc4cc(S(=O)(=O)O)c5ccccc5c4N)cc3)cc2)cc(S(=O)(=O)O)c2ccccc12`, the Potency was “inactive”. For `CC(C)NCCCC1(C(N)=O)c2ccccc2-c2ccccc21`, the Potency was “inactive”. With `CCCCCc1ccc(N)cc1` the Potency was “inactive”. With `CC/C=C\CCOC(=O)c1ccccc1O` the Potency was “inactive”. For `CCCCCCCCCCCCCCNCCO`, the Potency was 13.3 µM (active). In the case of `O=C1OC(O)C(C(Cl)Cl)=C1Cl` (stereo not drawn), the Potency is reported as 25.1 µM (active). In the case of `Cc1cc2c(s1)Nc1ccccc1N=C2N1CCN(C)CC1`, the Potency is reported as “inactive”. For `CC1(C)CC(OC(=O)CCCCCCCCC(=O)OC2CC(C)(C)NC(C)(C)C2)CC(C)(C)N1`, the activity, positive = activation was -1.35% [at 19 µM]. In the case of `C=CC(=O)OCCOCCOC(=O)C=C`, the Potency is reported as 24.4 µM (active). For `FC(F)(F)C(F)(F)C(F)(F)C(F)(F)C(F)(F)C(F)(F)C(F)(F)C(F)(F)Br`, the Potency was “inactive”. For `C=CC(=O)OCCOCC(CC)(COCCOC(=O)C=C)COCCOC(=O)C=C`, the Potency was 12.7 µM (active). With `C[C@H]1O[C@H](O[C@H]2[C@H](O)[C@@H](O)[C@@H](O[C@H]3[C@H](O)[C@@H](O)[C@H](O)O[C@@H]3CO)O[C@@H]2CO)[C@H](O)[C@@H](O)[C@@H]1N[C@H]1C=C(CO)[C@@H](O)[C@H](O)[C@H]1O` the Potency was “inactive”. In the case of `CCCCCCCCCCCCCCBr`, the Potency is reported as “inactive”. With `Cc1ccc2c(c1)c1c3n2CCNC3CCC1` (stereo not drawn) the Potency was “inactive”. With `O=C(O)CCCC[P+](c1ccccc1)(c1ccccc1)c1ccccc1` the Potency was “inactive”. For `CC(C)C1OCCN1CCOC(=O)NCCCCCCNC(=O)OCCN1CCOC1C(C)C` (stereo not drawn), the Potency was “inactive”. For `CCCCCCCCSCc1cc(C)c(O)c(CSCCCCCCCC)c1`, the Potency was 61.1 µM (active). With `O=C(c1ccc(O)cc1)c1ccc(Cl)cc1` the Potency was “inactive”. With `CC(=O)Oc1cc(C(C)C)c(OCCN(C)C)cc1C` the Potency was “inactive”. For `CN(C)CCCOC1(Cc2ccccc2)CCCCCC1`, the Potency was “inactive”. In the case of `CC(C(=O)O)c1ccc(CC2CCCC2=O)cc1` (stereo not drawn), the Potency is reported as “inactive”. For `Nc1ccc(S(=O)(=O)Nc2ccnn2-c2ccccc2)cc1`, the activity, positive = activation was 4.54% [at 19 µM]. In the case of `CC(C)Cn1cnc2c(N)nc3ccccc3c21`, the activity, positive = activation is reported as 7.96% [at 19 µM]. For `Oc1cccc2[nH]ccc12`, the Potency was “inactive”. With `C/C=C\C/C=C/CCCCCCCCOC(C)=O` the Potency was 68.6 µM (active). With `CC(C)OCC1CO1` (stereo not drawn) the Potency was 30.5 µM (active). For `CCOC(=O)N1CCC(Nc2ccc(Cl)cc2N)CC1`, the Potency was “inactive”. With `CC(C)(O)c1ccc(CNC(=O)c2cccnc2Oc2ccc(F)cc2)cc1` the Potency was “inactive”. For `NCC1CCC(C(=O)Oc2ccc(CCC(=O)O)cc2)CC1` (stereo not drawn), the Potency was “inactive”. With `O=C(CCCl)NCc1ccccc1` the Potency was “inactive”. In the case of `CCCC(=O)c1cc(O)c(O)cc1O`, the Potency is reported as 4.86 µM (active). In the case of `CCN1CCCC1CNC(=O)c1cc(S(=O)(=O)CC)c(N)cc1OC` (stereo not drawn), the Potency is reported as “inactive”. In the case of `O=C(CCOCCOCCOCCOCCC(=O)Nc1c(I)cc(I)c(C(=O)O)c1I)Nc1c(I)cc(I)c(C(=O)O)c1I`, the Potency is reported as “inactive”. In the case of `CC(C)C(=O)Nc1cccc(C(F)(F)F)c1`, the Potency is reported as “inactive”. For `Clc1ccnc(Cl)n1`, the Potency was 69.6 µM (active).
